Laboratory results taken from PubChem BioAssay AID1542 (National Center for Advancing Translational Sciences (NCATS), 2009).
Results filed as inconclusive are left out. Calls of active or inactive are those of the source. Calls come from the whole dose curve; as a rule, active = well fitted curve in the direction sought with a large enough effect; inconclusive = small, poorly fitted or top-dose-only effect, or effect the other way, or another doubt; inactive = no such curve, though single readings can be large or run the other way.

target: Pyruvate kinase PKM (Homo sapiens) (UniProt P14618); test: Secondary assay for Activators of Human Pyruvate Kinase M1 isoform; settings: purified hPK-M1, LDH-coupled NADH fluorescence kinetic; series mostly up to 57.5 µM; activity change, positive = activation: at the top concentration
Source text: Confirmatory assay NIH Chemical Genomics Center [NCGC] Matthew G. Vander Heiden, M.D., Ph.D. [Harvard Medical School, 77 Avenue Louis Pasteur, Boston, MA 02115] NCGC Assay Overview: Human pyruvate kinase […] (hPK-M1)enzyme was supplied as a highly purified (>95% pure) preparation from Harvard Medical School and a secondary assay was used to evaluate compounds. This assay couples the formation of pyruvate from hPK-R using lactate dehydrogenase (LDH) and NADH. The depletion of NADH is followed in a fluorescent-based kinetic assay that follows the formation of pyruvate to lactate, as catalyzed LDH. Pyruvate kinase substrates, PEP and ADP, were present in the assay at 0.1 mM and 4 mM respectively. In this kinetic assay initial rates were determined by following the fluorescence of NADH depletion.
NCGC Assay Protocol Summary: Three uL of substrate mix (final concentration, 50 mM Tris-Cl pH 8.0, 200 mM KCl, 15 mM MgCl2, 0.1 mM PEP, 4.0 mM ADP, and 0.2 mM NADH) was dispensed into black-solid 1536 well plates. 23 nL of compounds were delivered by a pin tool and 1 uL of enzyme mix (final concentrations, 10 nM hPK-M1 and 1 uM of LDH) was added. Plates were immediately placed in ViewLux (Perkin Elmer) and NADH fluorescence was determined at 30 second exposure intervals for between 3 and 6 minutes. Data were normalized to the uninhibited controls.

Sequence of Pyruvate kinase PKM (Homo sapiens) (P14618 whole entry, looked up, canonical isoform): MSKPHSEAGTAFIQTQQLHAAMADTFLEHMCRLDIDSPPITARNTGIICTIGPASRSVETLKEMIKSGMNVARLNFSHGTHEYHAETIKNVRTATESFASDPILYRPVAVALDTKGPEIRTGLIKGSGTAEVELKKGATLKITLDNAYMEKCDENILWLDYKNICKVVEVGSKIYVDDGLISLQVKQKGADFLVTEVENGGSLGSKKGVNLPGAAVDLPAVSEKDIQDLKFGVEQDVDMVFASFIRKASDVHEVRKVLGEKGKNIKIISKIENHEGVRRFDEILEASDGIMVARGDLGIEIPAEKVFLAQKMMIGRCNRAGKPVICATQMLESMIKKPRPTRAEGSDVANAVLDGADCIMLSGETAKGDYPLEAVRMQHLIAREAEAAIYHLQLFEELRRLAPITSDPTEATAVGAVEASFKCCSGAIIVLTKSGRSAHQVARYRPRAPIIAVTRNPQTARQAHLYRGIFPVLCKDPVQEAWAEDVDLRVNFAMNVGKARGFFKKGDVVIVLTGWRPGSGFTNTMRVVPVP

Activity change, positive = activation, inactive:
O=S(=O)(c1ccc2c(c1)OCCO2)N1CCN(S(=O)(=O)c2ccccn2)CC1 -9.53%
Cn1ccc2cc(S(=O)(=O)N3CCN(S(=O)(=O)c4c(F)cccc4F)CC3)ccc21 14.4%
Cc1cc2c(s1)c1cnn(Cc3cccc(F)c3)c(=O)c1n2C 14.8%
Cc1cc2c(s1)c1cnn(Cc3c(F)c(F)cc(F)c3F)c(=O)c1n2C 9.56%
O=S(=O)(c1ccc2c(c1)OCCO2)N1CCN(S(=O)(=O)c2ccc3nc(Cl)c(Cl)nc3c2)CC1 28.8%
